Experimental data: PubChem BioAssay (Tox21)
“And” between values parts separate entries of the source, which are not always exact repeats. Equal values may be shown once. Records with an inconclusive call do not appear. Entries that show only a call come without a potency. A structure can be active in one record and inactive in another. The source made the active and inactive calls. Unless noted, calls come from the whole dose curve; as a rule, active = well fitted curve in the direction sought with a large enough effect in the repeat runs; inconclusive = weak or mixed curves; inactive = no such curve, though single readings can be large; an effect the other way counts as inactive or inconclusive.

Tests used:
[1] = qHTS assay for identifying genotoxic compounds that show differential cytotoxicity against isogenic chicken DT40 cell lines with known DNA damage response pathways - wild type cell line (AID 743012); note: nearly all actives have a fitted effect of over 60% in size; note: potency is the fitted concentration of half-maximal effect
Procedure, shortened: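 First, wild type DT40 cells were plated at 300 per well and equilibrated about 0.5 h at 37 C/5% CO2. Next, compounds in DMSO were added and exposure lasted 40 h. Finally, CellTiter-Glo was added for 30 min at room temperature and luminescence recorded.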

[2] = qHTS assay for identifying genotoxic compounds that show differential cytotoxicity against isogenic chicken DT40 cell lines with known DNA damage response pathways - Rad54/Ku70 mutant cell line (AID 743015); note: nearly all actives have a fitted effect of over 60% in size; note: potency is the fitted concentration of half-maximal effect
[3] = qHTS assay to identify small molecule antagonists of the androgen receptor (AR) signaling pathway - cell viability counter screen (AID 743033; note: nearly all actives have a fitted effect of over 45% in size; note: potency is the fitted concentration of half-maximal effect)
[4] = qHTS assay to identify small molecule antagonists of the androgen receptor (AR) signaling pathway using the MDA cell line - cell viability counter screen (AID 743041; note: nearly all actives have a fitted effect of over 45% in size)
Procedure, shortened: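 Viability counter screen run alongside the AR antagonist reporter: cells seeded 5 h before compound, R1881 added, 16 h incubation at 37C without CO2, fluorescent CellTiter-Fluor signal quantified.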

[5] = qHTS assay to identify small molecule antagonists of the thyroid receptor (TR) signaling pathway - cell viability counter screen (AID 743064); note: nearly all actives have a fitted effect of over 50% in size; note: potency is the fitted concentration of half-maximal effect
Procedure, shortened: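 In-well cytotoxicity read by CellTiter-Fluor (30 min, 37 C) following 23.5 h exposure of GH3 cells bearing a TRE-luciferase sensor. Compounds were added alongside 1 nM (final) T3 to drive TR transactivation.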

[6] = qHTS assay to identify small molecule antagonists of the thyroid receptor (TR) signaling pathway (AID 743065); note: nearly all actives have a fitted effect of over 55% in size; note: potency is the fitted concentration of half-maximal effect
Procedure, shortened: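 GH3.TRE-Luc rat pituitary cells carrying two TR response elements driving luciferase were plated for 4 h, given compound plus 1 nM T3 (final), and incubated 23.5 h at 37 C. ONE-Glo luminescence measured reporter inhibition; CellTiter-Fluor fluorescence tracked cytotoxicity.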

[7] = system: thyroid hormone receptor (rat, GH3 cells); assay: qHTS assay to identify small molecule agonists of the thyroid receptor (TR) signaling pathway (AID 743066; calls by dose curve)
[8] = qHTS assay to identify small molecule antagonists of the estrogen receptor alpha (ER-alpha) signaling pathway - cell viability counter screen (AID 743074; calls by dose curve;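 note: HEK293 cells carrying ER-alpha-UAS-bla reporter stimulated with 17beta-estradiol; nearly all actives have a fitted effect of over 45% in size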)
Aromatase (Homo sapiens) = Aromatase (Homo sapiens) (UniProt P11511); assay: qHTS assay to identify aromatase inhibitors (AID 743083); note: nearly all actives have a fitted effect of over 55% in size; note: potency is the fitted concentration of half-maximal effect
[9] = qHTS assay to identify aromatase inhibitors - cell viability counter screen (AID 743084);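 note: cells stimulated with testosterone during compound exposure; nearly all actives have a fitted effect of over 55% in size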; note: potency is the fitted concentration of half-maximal effect
[10] = qHTS assay to identify small molecule antagonists of the estrogen receptor alpha (ER-alpha) signaling pathway using the BG1 cell line - cell viability counter screen (AID 743081);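 note: compound given together with 17beta-estradiol as the ER stimulus; nearly all actives have a fitted effect of over 45% in size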
[11] = qHTS assay for identifying genotoxic compounds that show differential cytotoxicity against isogenic chicken DT40 cell lines with known DNA damage response pathways - Rev3 mutant cell line (AID 743014); note: nearly all actives have a fitted effect of over 55% in size; note: potency is the fitted concentration of half-maximal effect
[12] = molecular target: Estrogen receptor (Homo sapiens) (UniProt P03372); assay: qHTS assay to identify small molecule agonists of the estrogen receptor alpha (ER-alpha) signaling pathway (AID 743075; calls by dose curve;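 note: HEK293 GripTite cells with ER-alpha and UAS-driven beta-lactamase reporter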; note: potency is the fitted concentration of half-maximal effect)
[13] = qHTS assay to identify small molecule antagonists of the estrogen receptor alpha (ER-alpha) signaling pathway using the BG1 cell line (AID 743080; calls by dose curve;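 note: BG1 cells stimulated with 17beta-estradiol alongside compound; nearly all actives have a fitted effect of over 25% in size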; note: potency is the fitted concentration of half-maximal effect)
Procedure, shortened: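 Luminescence from a 4×ERE-luciferase reporter in BG1-Luc-4E2 cells served as read-out. Cells, pre-cultured 5 days in stripped-serum phenol-red-free medium, were exposed to compound with 17beta-estradiol co-stimulation for 21.5 h at 37 C.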

[14] = molecular target: Androgen receptor (Homo sapiens) (UniProt P10275); assay: qHTS assay to identify small molecule antagonists of the androgen receptor (AR) signaling pathway (AID 743035; active = well fitted inhibition curve with a large enough effect in the signal ratio in the repeat runs, not every such curve was filed as active; the % refers to the signal ratio)
Procedure, shortened: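 Beta-lactamase FRET read (2 h RT incubation with LiveBLAzer B/G) following 16 h of compound plus R1881 treatment of AR-UAS-bla HEK293 cells, which had been pre-incubated 4 h at 37C.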

[15] = molecular target: Androgen receptor (Homo sapiens) (UniProt P10275); assay: qHTS assay to identify small molecule agonists of the androgen receptor (AR) signaling pathway (AID 743036; active = well fitted activation curve with a large enough effect in the signal ratio in the repeat runs, with a control signal flat, not every such curve was filed as active; the % refers to the signal ratio)
Procedure, shortened: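 Activation was read as beta-lactamase FRET signal from LiveBLAzer B/G substrate, added for 2 h at room temperature. Before that, GeneBLAzer AR-UAS-bla GripTite (HEK293) cells had 16 h compound exposure at 37C.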

[16] = molecular target: Androgen receptor (Homo sapiens) (UniProt P10275); assay: qHTS assay to identify small molecule agonists of the androgen receptor (AR) signaling pathway using the MDA cell line (AID 743040; note: nearly all actives have a fitted effect of over 20% in size)
Procedure, shortened: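 Luminescence from ONE-Glo, read after 30 min at room temperature, reflects MMTV-driven luciferase in MDA-kb2 cells (AR- and GR-responsive). Treatment lasted 16 h at 37C, 0% CO2.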

[17] = molecular target: Estrogen receptor (Homo sapiens) (UniProt P03372); assay: qHTS assay to identify small molecule antagonists of the estrogen receptor alpha (ER-alpha) signaling pathway (AID 743069; active = well fitted curve in the direction sought with a large enough effect in the signal ratio in the repeat runs, not every such curve was filed as active; the % refers to the signal ratio)
Procedure, shortened: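 Estradiol-stimulated ER-alpha-UAS-bla HEK293 cells, 18 hr compound exposure at 37C. LiveBLAzer B/G substrate, 2 hr RT, fluorescence read.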

[18] = molecular target: Estrogen receptor (Homo sapiens) (UniProt P03372); assay: qHTS assay to identify small molecule agonists of the estrogen receptor alpha (ER-alpha) signaling pathway using the BG1 cell line (AID 743079); details: BG1Luc4E2 cells, ERE-luciferase agonist, 22 h; note: nearly all actives have a fitted effect of over 20% in size

Aromatase (Homo sapiens), sequence (P11511 whole entry, looked up): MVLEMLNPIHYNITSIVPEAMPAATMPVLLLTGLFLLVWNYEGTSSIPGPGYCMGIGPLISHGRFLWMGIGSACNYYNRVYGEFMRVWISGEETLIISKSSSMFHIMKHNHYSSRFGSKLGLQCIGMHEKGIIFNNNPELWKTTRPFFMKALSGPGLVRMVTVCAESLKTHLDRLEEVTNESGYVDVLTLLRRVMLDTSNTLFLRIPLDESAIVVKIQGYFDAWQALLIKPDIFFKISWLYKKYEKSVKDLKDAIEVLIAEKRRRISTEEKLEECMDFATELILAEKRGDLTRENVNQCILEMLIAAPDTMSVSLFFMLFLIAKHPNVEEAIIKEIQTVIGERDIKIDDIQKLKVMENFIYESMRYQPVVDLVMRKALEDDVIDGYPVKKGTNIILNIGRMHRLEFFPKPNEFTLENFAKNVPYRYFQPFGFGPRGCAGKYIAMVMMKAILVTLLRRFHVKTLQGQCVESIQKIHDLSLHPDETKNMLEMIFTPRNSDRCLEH
Estrogen receptor (Homo sapiens), sequence (P03372 whole entry, looked up): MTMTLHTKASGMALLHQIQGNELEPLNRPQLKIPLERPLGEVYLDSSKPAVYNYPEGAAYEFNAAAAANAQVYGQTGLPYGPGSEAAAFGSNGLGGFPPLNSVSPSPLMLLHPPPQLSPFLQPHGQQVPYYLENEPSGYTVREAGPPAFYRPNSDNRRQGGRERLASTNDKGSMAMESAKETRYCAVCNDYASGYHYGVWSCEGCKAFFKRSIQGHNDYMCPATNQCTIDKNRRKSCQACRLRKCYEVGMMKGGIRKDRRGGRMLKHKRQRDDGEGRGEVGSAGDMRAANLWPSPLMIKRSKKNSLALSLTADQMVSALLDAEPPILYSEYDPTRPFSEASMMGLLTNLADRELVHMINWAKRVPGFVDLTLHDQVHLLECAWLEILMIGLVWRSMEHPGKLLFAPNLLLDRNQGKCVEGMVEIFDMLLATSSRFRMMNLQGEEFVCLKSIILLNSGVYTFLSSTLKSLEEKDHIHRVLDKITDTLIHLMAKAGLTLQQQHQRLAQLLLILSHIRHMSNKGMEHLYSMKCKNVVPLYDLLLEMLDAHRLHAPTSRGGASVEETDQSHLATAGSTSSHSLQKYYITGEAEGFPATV
Androgen receptor (Homo sapiens), sequence (P10275 whole entry, looked up): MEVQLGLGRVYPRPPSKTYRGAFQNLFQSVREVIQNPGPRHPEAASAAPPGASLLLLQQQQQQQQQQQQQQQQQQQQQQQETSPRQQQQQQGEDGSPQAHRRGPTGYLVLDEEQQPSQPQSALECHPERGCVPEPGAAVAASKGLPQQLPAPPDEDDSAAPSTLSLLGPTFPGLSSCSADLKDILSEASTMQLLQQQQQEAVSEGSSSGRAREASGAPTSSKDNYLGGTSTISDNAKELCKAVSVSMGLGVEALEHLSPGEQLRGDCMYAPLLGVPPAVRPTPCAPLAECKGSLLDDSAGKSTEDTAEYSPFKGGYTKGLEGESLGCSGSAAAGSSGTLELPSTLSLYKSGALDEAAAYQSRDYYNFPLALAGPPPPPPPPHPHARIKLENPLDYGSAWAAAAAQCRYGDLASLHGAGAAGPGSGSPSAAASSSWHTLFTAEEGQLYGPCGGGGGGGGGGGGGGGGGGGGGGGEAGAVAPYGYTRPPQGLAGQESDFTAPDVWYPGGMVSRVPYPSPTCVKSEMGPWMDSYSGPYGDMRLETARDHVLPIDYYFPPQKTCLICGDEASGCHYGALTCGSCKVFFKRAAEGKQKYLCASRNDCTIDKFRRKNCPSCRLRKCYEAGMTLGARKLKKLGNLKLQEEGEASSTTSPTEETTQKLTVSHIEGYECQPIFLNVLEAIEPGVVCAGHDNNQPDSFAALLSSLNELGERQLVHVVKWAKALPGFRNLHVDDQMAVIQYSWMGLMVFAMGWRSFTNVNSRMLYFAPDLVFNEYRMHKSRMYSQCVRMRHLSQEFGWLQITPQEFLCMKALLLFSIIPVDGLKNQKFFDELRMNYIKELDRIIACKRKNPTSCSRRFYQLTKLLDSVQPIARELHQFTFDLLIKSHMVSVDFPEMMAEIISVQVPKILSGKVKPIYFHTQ

Compound	Potency [1]	Potency [2]	Potency [3]	Potency [4]	Potency [5]	Potency [6]	Potency [7]	Potency [8]	Potency (Aromatase (Homo sapiens))	Potency [9]	Potency [10]	Potency [11]	Potency [12]	Potency [13]	Potency [14]	outcome [15]	outcome [16]	Potency [17]	activation ([18]; at 95 µM (top of the series))	activation ([18]; at 70.3 µM (top of the series))
CCC1(c2cccc(O)c2)CCCCN(C)C1 (stereo unspecified)	inactive	inactive	inactive	inactive	inactive	inactive	inactive	inactive	inactive	inactive	–	–	–	–	–	–	–	–	–	–
C=C1CC[C@@]2(O)[C@H]3Cc4ccc(O)c5c4[C@@]2(CCN3CC2CC2)[C@H]1O5	inactive	inactive	inactive	inactive	inactive	–	–	inactive	inactive	inactive	inactive	–	–	–	–	–	–	–	–	–
O=C1C2CC=CCC2C(=O)N1SC(Cl)(Cl)Cl (stereo unspecified)	473 nM (active) and 6.83 µM (active) and 120 nM (active)	596 nM (active) and 2.42 µM (active) and 135 nM (active)	inactive and 3.41 µM (active)	–	6.68 µM (active) and 2.39 µM (active)	2.98 µM (active) and 68.3 µM (active) and 1.69 µM (active)	inactive	–	13.3 µM (active) and inactive and 3.01 µM (active)	inactive and 21.3 µM (active)	inactive	531 nM (active) and 683 nM (active) and 107 nM (active)	inactive and 48.2 µM [activator] (active)	26.6 µM (active)	–	–	–	–	–	–
C=CCc1cc(OC)c2c(c1)OCO2	inactive	inactive	inactive	inactive	inactive	inactive	inactive	–	inactive	inactive	inactive	inactive	–	–	–	–	–	–	–	–
OP(O)c1ccccc1	inactive	inactive	inactive	inactive	inactive	inactive	inactive	inactive	inactive	inactive	inactive	–	inactive	inactive	inactive	inactive	inactive	inactive	6.24% (inactive)	–
CC1N=C(N)OC1c1ccccc1 (stereo unspecified)	inactive	inactive	inactive	inactive	inactive	inactive	inactive	–	inactive	inactive	–	–	inactive	inactive	–	–	–	inactive	–	10.7% (inactive)
O=C(O)C(F)(F)C(F)(F)C(F)(F)C(F)(F)C(F)(F)C(F)(F)F	–	inactive	inactive	–	inactive	inactive	inactive	–	inactive	inactive	inactive	inactive	–	–	–	–	–	–	–	–
NC1(c2ccccc2)CCCCC1	60.6 µM (active)	–	inactive	inactive	42.9 µM (active)	48.1 µM (active)	inactive	inactive	inactive	inactive	inactive	–	inactive	inactive	–	–	–	inactive	–	0.0889% (inactive)
CC(C)(N)Cc1ccc(Cl)cc1	–	inactive	inactive	inactive	–	–	inactive	inactive	inactive	inactive	inactive	–	inactive	inactive	–	–	–	–	–	0.193% (inactive)
O=[N+]([O-])CCO	inactive	inactive	inactive	inactive	inactive	inactive	inactive	inactive	inactive	–	inactive	–	inactive	inactive	–	–	–	inactive	-2.33% (inactive)	–
